Records with an inconclusive call do not appear. Activity calls are given as the source filed them. The call rests on the fitted dose curve; in most records, active means well fitted inhibition curve with a large enough effect; inconclusive means small, poorly fitted or top-dose-only effect; inactive means flat fitted curve, though single readings scatter.
What was measured:
Assay in all cases: qHTS profiling for inhibitors of Plasmodium falciparum proliferation (AID 504749); further: nearly all actives have a fitted effect of over 60% in size
Details in all cases: P. falciparum in erythrocytes, SYBR Green DNA, 72 h; series mostly up to 28.7 µM
DIV17 = tested on: DIV17
Procedure, shortened: (§1)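 SYBR Green fluorescence (ex 485 nm, em 535 nm) reports parasite DNA after 72 h compound exposure of infected red cells at 0.3% parasitemia, 2.5% hematocrit; signal normalized to 0.29 uM artemisinin and vehicle wells.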

DIV30 = tested on: DIV30
Procedure, shortened: as §1

Dd2 = tested on: Dd2
Procedure, shortened: as §1

ECU = tested on: ECU
Procedure, shortened: as §1

FAB9 = tested on: FAB9
Procedure, shortened: as §1

GB4 = tested on: GB4
Procedure, shortened: as §1

HB3 = tested on: HB3
Procedure, shortened: as §1

ICS = tested on: ICS
Procedure, shortened: as §1

JCK = tested on: JCK
Procedure, shortened: as §1

N140 = tested on: N140
Procedure, shortened: as §1

Measured: Potency
Potency means the concentration at half of the fitted maximal effect.

COc1ccc([C@@H]2CNC(=O)C2)cc1OC1CCCC1
inactive: all assays above

COc1cccc2c1C(=O)c1c(O)c3c(c(O)c1C2=O)C[C@@](O)(C(=O)CO)C[C@@H]3O[C@H]1C[C@H](N)[C@H](OC2CCCCO2)[C@H](C)O1 (stereo partly specified)
active: DIV17 2390 nM | DIV30 6750 nM | Dd2 2000 nM | ECU 2000 nM | FAB9 12600 nM | GB4 4780 nM | HB3 5010 nM | ICS 708 nM | JCK 12600 nM | N140 1580 nM

OCC(O)C(O)C(O)CO (stereo unspecified)
inactive: all assays above

CCC(C(=O)O)C1CCC(C)C(C(C)C(O)C(C)C(=O)C(CC)C2OC3(C=CC(O)[C@@]4(CC[C@](C)(C5CC[C@@](O)(CC)C(C)O5)O4)O3)C(C)CC2C)O1 (stereo partly specified)
active: DIV17 601 nM | DIV30 478 nM | Dd2 891 nM | ECU 1580 nM | FAB9 2240 nM | GB4 536 nM | HB3 891 nM | ICS 1000 nM | JCK 4470 nM | N140 891 nM

COc1ccc2c(c1OC)C(=O)OC2[C@H]1c2c(cc3c(c2OC)OCO3)CCN1C (stereo partly specified)
inactive: all assays above

CCCCCCCCCCCC(CC1OC(=O)C1CCCCCC)OC(=O)C(CC(C)C)NC=O (stereo unspecified)
active: Dd2 794 nM | ECU 398 nM | HB3 1260 nM | ICS 1120 nM | JCK 1000 nM | N140 631 nM

Nc1nc2c(c(=O)[nH]1)N(C=O)[C@H](CNc1ccc(C(=O)N[C@@H](CCC(=O)O)C(=O)O)cc1)CN2
inactive: all assays above

From PubChem BioAssay (NCATS)
